IP6K1 inhibitor: inhibitors of human IP6K1 | activity change, % (series mostly up to about 58 µM) | Q92551 | AID 1645851 | IP6K1 kinase, ADP-Glo luminescence, 2 h; active compounds read low | 140,000 tested, 0.81% active; in the data active = activity change below about -25%
Target sequence (Q92551 whole entry, looked up): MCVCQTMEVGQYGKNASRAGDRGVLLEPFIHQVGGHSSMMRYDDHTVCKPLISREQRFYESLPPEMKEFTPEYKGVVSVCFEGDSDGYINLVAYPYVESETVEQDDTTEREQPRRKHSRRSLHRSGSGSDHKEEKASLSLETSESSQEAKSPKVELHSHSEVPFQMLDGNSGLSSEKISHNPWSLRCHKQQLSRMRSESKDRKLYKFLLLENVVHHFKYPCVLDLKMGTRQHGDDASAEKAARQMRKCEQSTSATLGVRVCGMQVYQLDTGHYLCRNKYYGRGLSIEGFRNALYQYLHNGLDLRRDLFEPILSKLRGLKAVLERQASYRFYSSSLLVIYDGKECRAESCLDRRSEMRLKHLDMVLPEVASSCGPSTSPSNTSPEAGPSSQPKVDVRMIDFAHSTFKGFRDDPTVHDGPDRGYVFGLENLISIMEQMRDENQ
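ADP-Glo luminescence measures ADP made by human IP6K1 during a 2 h RT reaction with ATP/IP6 (mix at 1.3 mM/130 uM); top library doses 57.5 and 19.1 uM final.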
KDM5B inhibitor: inhibitors of human KDM5B histone demethylase; AID 1347165; 220,000 tested, 2.6% active; Potency, µM (series often up to 57.7 µM), actives largely listed as inhibitors; KDM5B demethylase, FDH-coupled NADH fluorescence (FDH is formaldehyde dehydrogenase); Q9UGL1; active = well fitted inhibition curve with a large enough effect; inconclusive = small, poorly fitted or top-dose-only effect; inactive = no such curve, though single readings can be large or run the other way; note: nearly all actives have a fitted effect of over 70% in size
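Compound dilutions met 200 nM (final) KDM5BΔAP for 10 min at room temperature before substrate addition. The substrate mix held 12.5 µM H3K4me3 with cofactors 25 µM α-ketoglutarate and 50 µM Fe²⁺. NADH signal gain over 30 min defined activity.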
A number is an active result; 0 = inactive; ? = inconclusive; - = no result shown. Compounds with a hit are over-represented: about 2.8% of the library has one in this group of screens.

SMILES | IP6K1 inhibitor | KDM5B inhibitor
Cc1oc2c(c1C(=O)NC(C)c1ccco1)CN(Cc1ccc(F)cc1)CC2 (stereo not drawn) | 0 | ?
Cc1cccc(CNC(=O)c2c(C)noc2-c2ccc3c(c2)OCO3)c1 | 0 | 32µM
COc1ccc(C(=O)Nc2ccc3n(c2=O)C[C@H]2C[C@@H]3CN(C(=O)CCCC(=O)O)C2)cc1 | 0 | 0
COc1ccccc1-n1c(SCC(=O)N2CCCc3ccccc32)nc2c(c1=O)SCC2 | - | 0
CCc1[nH]c2c(CNC(=O)C3(C)CCCCO3)cc(F)cc2c1C (stereo not drawn) | 0 | 20µM
Cn1cccc1CN1CCC2(COc3ccccc3C(=O)N2)C1 (stereo not drawn) | 0 | ?
O=C(c1nc(-c2ccc(Cl)cc2Cl)c2cnccn12)N1CCN(c2ncccn2)CC1 | 0 | ?
CC(C)Cc1cc(C(=O)N2CCc3onc(-c4ccccc4F)c3C2)on1 | 0 | ?
COc1ccc2c(c1)cc(C(=O)N1Cc3[nH]cnc3CC1C(=O)O)n2C (stereo not drawn) | 0 | 18µM
Cc1noc(C)c1-c1cc(-c2cccc(O)c2)cn2cncc12 | 0 | ?
CCOc1ccc(-c2cc(=O)c3cc(NC(=O)c4ccccc4OC)ccc3o2)cc1 | - | 0
CCCN1CCN(C(=O)c2ccc3c(c2)n(CC)c(=O)c2ccnn23)CC1 | 0 | ?
COc1ccc(CC(=O)N[C@H]2[C@H](O)[C@H](O)C[C@@H]2c2ccc(N3CCOCC3)nc2)cc1 | 0 | 32µM
COc1cc(OC)cc(-c2onc(C)c2C(=O)NCc2ccccc2C)c1 | 0 | 0
COc1ccccc1-c1nnc([C@H]2CCN(Cc3ncc[nH]3)C2)o1 | 0 | 40µM
OC1CCC(NCc2ccc(-c3cnc4c(OCc5ccccc5)nccn34)cc2)CC1 (stereo not drawn) | 0 | 28µM
COc1cccc(Oc2ccc(CNc3ncccn3)cn2)c1 | - | 0
Cc1ccccc1C(=O)N1CCCC1C(=O)N1CCC(N2Cc3ccccc3C2=O)CC1 (stereo not drawn) | 0 | -
Cc1nc(CCNc2nc(-c3ccccn3)nc3c2c(C)nn3C)no1 | 0 | ?
CCC(C(=O)N1CCN(Cc2ccc(C)c(C)c2)C(=O)C1)n1cccn1 (stereo not drawn) | 0 | 0
CC(=O)N/N=C/c1cc(Cl)ccc1OCCCOc1ccccc1C | - | 0
Fc1ccc(CN2CCn3c(nnc3-c3ccccc3)C2)cc1 | 0 | 0
CCn1ncc(N2CCC(NC(=O)Cc3cccc(OC)c3)CC2)cc1=O | 0 | 0
O=C1NC2(CCCN(Cc3ccc(C(F)(F)F)cc3)C2)COc2ccccc21 (stereo not drawn) | 0 | 25µM
O=C1NCc2ccccc2CC12CCCCN2Cc1ccccc1F (stereo not drawn) | 0 | 0
SMILES | IP6K1 inhibitor | KDM5B inhibitor
O=C1NCc2ccccc2CC12CCCN2Cc1ccc(O)cc1O (stereo not drawn) | 0 | 89µM
COc1ccccc1Nc1ncc2c(n1)CN(C(=O)c1ccccc1)CCN2 | 0 | 0
Cc1nn(-c2ccc(C(C)C)cc2)c(C)c1[C@@H]1C=C[C@@H](NC(=O)NCc2ccccc2)C1 | 0 | 0
Cc1cc(C)cc(N(CC(=O)Nc2ccc(C(F)(F)F)cc2)S(=O)(=O)c2c(C)[nH]c(=O)[nH]c2=O)c1 | 0 | 0
COc1ccc(NC(=O)Cn2cccc2-c2nc(-c3ccccc3)no2)cc1 | 0 | 0
CCCc1nnc(C[C@@H]2C[C@@H](C(C)C)[C@H](CNCc3cccnc3)C=C2C)o1 | 0 | 0
CCOC(=O)CC(NC(=O)c1cc2cc(Cl)ccc2oc1=O)c1ccc(C)cc1 (stereo not drawn) | 0 | 0
c1cc(-c2cc3c(ccn3Cc3ccncc3)c(N3CCOCC3)n2)c2cn[nH]c2c1 | 0 | 20µM
COc1ccc([S+](=O)([O-])c2nnn3c2nc(NC2CC2)c2ccccc23)cc1 | 0 | 89µM
CCC(C)NC(=O)CC1Sc2ncccc2N(CC)C1=O (stereo not drawn) | 0 | 0
Cc1ccccc1-c1cc(-c2ccc(=O)[nH]c2)c2cncn2c1 | 0 | 35µM
CCOCC(=O)N1C[C@@H](Oc2ccccc2)C[C@H]1C(=O)N1CCCC1 | 0 | 0
O=C(c1ccc(C(F)(F)F)cc1)N1CCC2(CC1)CC(c1cccnc1)=NO2 | 0 | 0
O=C(CC1CNCCO1)N1CCc2nc(-c3ccc(Cl)cc3)[nH]c2C1 (stereo not drawn) | 0 | 25.1µM
CC1CCCC(NC(=O)c2cnc(Cl)c(Cl)c2)C1 (stereo not drawn) | - | 0
CN(C)c1ccc(-c2nnc([C@H]3CCN(Cc4ccccn4)C3)o2)cc1 | 0 | 35.5µM
N#C/C(=C\c1c2ccccc2cc2ccccc12)C(=O)NCCc1ccccc1 | - | 0
COc1ccc(-c2ccc3nnc(CNC(=O)COc4ccccc4)n3n2)cc1 | 0 | 28µM
CCc1noc(-c2cn(C3CCN(C(=O)c4cccc5[nH]ccc45)CC3)nn2)n1 | 0 | 32µM
Cc1noc(-c2cccs2)c1C(=O)NC1CCc2ccccc21 (stereo not drawn) | 0 | 28µM
CN1CCOc2c(C(=O)NCc3cnn(C)c3)cc(-c3ccc(CO)cc3)cc21 | 0 | 20µM
COCCN[C@H]1[C@@H]2OC[C@@H](O2)[C@@H](NC(=O)Nc2cccc(C#N)c2)[C@@H]1O | 0 | 0
CC(=O)Nc1cc(-c2cn(C)c(=O)n3cc(COc4ccc(Cl)cc4)nc23)ccn1 | 0 | ?
Cc1ccc(-c2ccc3nnc(CNC(=O)Cc4ccccc4Cl)n3n2)cc1 | 0 | ?
O=C([C@@H]1C[C@H](F)CN1S(=O)(=O)c1ccccc1)N1CCOCC1 | 0 | 0
SMILES | IP6K1 inhibitor | KDM5B inhibitor
C=CCNC(=O)c1cccn2nccc12 | 0 | 32µM
Cc1ccc(NC(=O)c2cc3n(n2)CC(c2ccc(Cl)cc2)OC3)cc1 (stereo not drawn) | 0 | 20µM
Cc1ccccc1NC(=O)CCn1cnc2onc(-c3ccc(F)cc3)c2c1=O | 0 | 0
O=C1CC2(CCN(CC3CCNC3)C2)Nc2ccccc2N1 (stereo not drawn) | 0 | 112µM
O=C(Nc1ccc(Cl)nc1)c1ccc2ccnn2c1 | 0 | 32µM
CCC(=O)N1CC(C(=O)Nc2ccccn2)C2(CCOCC2)C1 (stereo not drawn) | 0 | 0
COc1ccccc1CN1CCc2nc(C(=O)Nc3cccc(C(F)(F)F)c3)oc2CC1 | 0 | 35µM
CC(C)NC(=O)[C@@H]1C[C@@H](NC(=O)c2ccon2)CN1Cc1cccnc1N | 0 | 0
NCCC(=O)N1CCCC2(Cc3ccccc3CN2C(=O)c2ccccc2)C1 (stereo not drawn) | 0 | 0
O=C(/C=C/c1ccccc1)OC[C@H]1O[C@@H](OC(=O)c2cc(O)c(O)c(O)c2)[C@H](O)[C@@H](O)[C@@H]1O | -47.4 | -
COc1ccc(S(=O)(=O)N2C[C@@H]3C[C@H](C2)c2ccc(-c4cccc(C(F)(F)F)c4)c(=O)n2C3)cc1 | 0 | 31.6µM
O=C(/C=C/c1ccc(O)cc1)OC[C@H]1O[C@@H](O/C(=C\c2ccccc2)C(=O)O)[C@H](O)[C@@H](O)[C@@H]1O | 0 | -
CC(C)Cc1ccc(C(C)NC(=O)C2CC2C)cc1 (stereo not drawn) | - | 0
Cc1ccc(-n2nc(C)c([C@@H]3C=C[C@@H](NCc4ccc(F)cc4)C3)c2C)cc1Cl | 0 | ?
CCCCCNC(=O)Cc1csc2nc(C)c(-c3cc(C)n(-c4ccc(F)cc4)n3)c(=O)n12 | 0 | ?
c1cnc(N2CC[C@H](c3nnc(-c4ccncc4)o3)C2)nc1 | 0 | 32µM
CCc1oc2ccccc2c1/C=N/O | - | 0
O=C(Nc1cccnc1)N1CCN(c2cnccn2)CC1 | - | 0
COCC(=O)N[C@H]1C[C@@H](CO)N(Cc2cccc(F)c2F)C1 | 0 | 0

Assay outcomes (PubChem)
